# Results from the supplement of paper PMC8728848.
# Shown is part of a subset that was picked to be rich in the strongest signals.
# B1: AT1G80310(18) (Arabidopsis thaliana), Q0WP36 (protein)
# chain: METTTTPLLPGDRSRCGWLRRRLRLKNPLSSELSGAVGDLGTFIPIVLTLTLVSNLDLSTTLIFTGFYNIATGLLFDIPMPVQPMKSIAAVAVSESPHLTPSQIAAAGASTAATLLLLGATGAMSFLYNIIPLPVVRGVQLSQGLQFAFTAIKYVRFNYDTATLKPSSSPRIWLGLDGLILALAALLFIILSTGSGNDREAEDGDLAETSSNESQSRRRRLRLLSSIPSALIVFALGLVLCFIRDPSIFKDLKFGPSKFHILRISWDDWKIGFLRAAIPQIPLSVLNSVIAVCKLSNDLFDKELSATTVSISVGVMNLIGCWFGAMPVCHGAGGLAGQYRFGARSGLSVIFLGIGKLIVGLVFGNSFVRILSQFPIGILGVLLLFAGIELAMASKDMNSKEDSFIMLVCAAVSMTGSSAALGFGCGVVLYLLLKLRTLDCSSVTLFSRSSDESQVDSEAAPRDV
# Columns and labels:
# Assay in all cases: glycan array binding signal (z-score within array); higher = stronger binding
# Settings in all cases: glycan notation: IUPAC condensed, linker removed
# [1] = target: Fuc(a1-2)Gal(b1-3)GalNAc(a1-3)[Fuc(a1-2)]Gal(b1-4)GlcNAc
# Method in brief: (§1)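 Glycan array data came from 3228 arrays in the Consortium for Functional Glycomics database, and only arrays with an available protein sequence were kept. Glycan names were put into IUPAC-condensed notation, and columns mapping to the same glycan were averaged. The binding signal is a within-array Z-score, averaged across arrays of one protein sequence run at different concentrations or buffers and across linkers. A negative Z-score can be read as non-binding.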
# [2] = target: Fuc(a1-2)Gal(b1-3)[Fuc(a1-4)]GlcNAc(b1-2)Man(a1-3)[Fuc(a1-2)Gal(b1-3)[Fuc(a1-4)]GlcNAc(b1-2)Man(a1-3)]Man(b1-4)GlcNAc(b1-4)GlcNAc
# Method in brief: as §1
# [3] = target: Fuc(a1-2)Gal(b1-3)[Fuc(a1-4)]GlcNAc(b1-3)[Gal(b1-4)GlcNAc(b1-6)]Gal(b1-4)Glc
# Method in brief: as §1
# [4] = target: Fuc(a1-2)Gal(b1-4)Fuc(a1-3)]GlcNAc(b1-2)Man(a1-3)[Fuc(a1-2)Gal(b1-4)[Fuc(a1-3)]GlcNAc(b1-2)Man(a1-6)]Man(b1-4)GlcNAc(b1-4)GlcNAc
# Method in brief: as §1
# [5] = target: Fuc(a1-2)Gal(b1-4)GlcNAc(b1-2)Man(a1-3)[Fuc(a1-2)Gal(b1-4)GlcNAc(b1-2)Man(a1-6)]Man(b1-4)GlcNAc(b1-4)GlcNAc
# Method in brief: as §1
# [6] = target: Fuc(a1-2)[Gal(a1-3)]Gal(b1-3)GlcNAc
# Method in brief: as §1
# [7] = target: Fuc(a1-2)[Gal(a1-3)]Gal(b1-4)GlcNAc(b1-3)GalNAc
# Method in brief: as §1
# [8] = target: Fuc(a1-2)[GalNAc(a1-3)]Gal(b1-3)GlcNAc(b1-3)GalNAc
# Method in brief: as §1
# [9] = target: Fuc(a1-3)[Gal(b1-4)]Glc6S
# Method in brief: as §1
# [10] = target: Fuc(a1-3)[Gal(b1-4)]GlcNAc(b1-6)GalNAc
# Method in brief: as §1
# Fuc(b1-3)GlcNAc = target: Fuc(b1-3)GlcNAc
# Method in brief: as §1
# Gal(a1-2)Gal = target: Gal(a1-2)Gal
# Method in brief: as §1
# Gal(a1-3)Gal = target: Gal(a1-3)Gal
# Method in brief: as §1
# Gal(a1-3)Gal(b1-3)GlcNAc = target: Gal(a1-3)Gal(b1-3)GlcNAc
# Method in brief: as §1
# Gal(a1-3)Gal(b1-4)Glc = target: Gal(a1-3)Gal(b1-4)Glc
# Method in brief: as §1
# [11] = target: Gal(a1-3)Gal(b1-4)GlcNAc(b1-2)Man(a1-3)[Gal(a1-3)Gal(b1-4)GlcNAc(b1-2)Man(a1-6)]Man(b1-4)GlcNAc(b1-4)GlcNAc
# Method in brief: as §1
# Gal(a1-4)GlcNAc = target: Gal(a1-4)GlcNAc
# Method in brief: as §1
# [12] = target: Gal(b1-3)GalNAc(b1-4)[Neu5Ac(a2-3)]Gal(b1-4)Glc
# Method in brief: as §1
# [13] = target: Gal(b1-3)GlcNAc(b1-2)Man(a1-3)[GlcNAc(b1-4)][Gal(b1-3)GlcNAc(b1-2)Man(a1-6)]Man(b1-4)GlcNAc(b1-4)GlcNAc
# Method in brief: as §1
# [14] = target: Gal(b1-3)GlcNAc(b1-3)GalNAc
# Method in brief: as §1
# [15] = target: Gal(b1-3)[Fuc(a1-4)]GlcNAc(b1-2)Man
# Method in brief: as §1
# [16] = target: Gal(b1-3)[Fuc(a1-4)]GlcNAc(b1-2)Man(a1-3)[Gal(b1-3)[Fuc(a1-4)]GlcNAc(b1-2)Man(a1-6)]Man(b1-4)GlcNAc(b1-4)[Fuc(a1-6)]GlcNAc
# Method in brief: as §1
# [17] = target: Gal(b1-3)[GlcNAc(b1-6)]GalNAc
# Method in brief: as §1
# [18] = target: Gal(b1-4)GlcNAc(b1-2)Man(a1-3)[Gal(b1-4)GlcNAc(b1-2)Man(a1-6)][GlcNAc(b1-4)]Man(b1-4)GlcNAc(b1-4)[Fuc(a1-6)]GlcNAc
# Method in brief: as §1
# [19] = target: Gal(b1-4)GlcNAc(b1-2)Man(a1-6)Man(b1-4)GlcNAc(b1-4)GlcNAc
# Method in brief: as §1
# [20] = target: Gal(b1-4)GlcNAc(b1-2)[Gal(b1-4)GlcNAc(b1-6)]Man(a1-6)[GlcNAc(b1-4)][Gal(b1-4)GlcNAc(b1-2)[Gal(b1-4)GlcNAc(b1-4)]Man(a1-3)]Man(b1-4)GlcNAc(b1-4)[Fuc(a1-6)]GlcNAc
# Method in brief: as §1
# [21] = target: Gal(b1-4)GlcNAc(b1-3)Gal(b1-3)GalNAc
# Method in brief: as §1
# [22] = target: Gal(b1-4)GlcNAc(b1-3)Gal(b1-3)GlcNAc
# Method in brief: as §1
# [23] = target: Gal(b1-4)GlcNAc(b1-3)Gal(b1-4)GlcNAc(b1-3)Gal(b1-4)GlcNAc(b1-3)Gal(b1-4)GlcNAc(b1-2)[Gal(b1-4)GlcNAc(b1-3)Gal(b1-4)GlcNAc(b1-3)Gal(b1-4)GlcNAc(b1-3)Gal(b1-4)GlcNAc(b1-6)]Man(a1-6)[Gal(b1-4)GlcNAc(b1-3)Gal(b1-4)GlcNAc(b1-3)Gal(b1-4)GlcNAc(b1-3)Gal(b1-4)GlcNAc(b1-2)Man(a1-3)]Man(b1-4)GlcNAc(b1-4)[Fuc(a1-6)]GlcNAc
# Method in brief: as §1
# [24] = target: Gal(b1-4)GlcNAc(b1-3)Gal(b1-4)GlcNAc(b1-3)GalNAc
# Method in brief: as §1
binder,measurement,setting,value
B1,glycan array binding signal (z-score),[1],-0.505
same,glycan array binding signal (z-score),[2],-0.097
same,glycan array binding signal (z-score),[3],-0.71
same,glycan array binding signal (z-score),[4],4.04
same,glycan array binding signal (z-score),[5],3.83
same,glycan array binding signal (z-score),[6],2.6
same,glycan array binding signal (z-score),[7],-1.01
same,glycan array binding signal (z-score),[8],0.205
same,glycan array binding signal (z-score),[9],1.38
same,glycan array binding signal (z-score),[10],0.051
same,glycan array binding signal (z-score),Fuc(b1-3)GlcNAc,-0.095
same,glycan array binding signal (z-score),Gal(a1-2)Gal,0.558
same,glycan array binding signal (z-score),Gal(a1-3)Gal,3.63
same,glycan array binding signal (z-score),Gal(a1-3)Gal(b1-3)GlcNAc,3.82
same,glycan array binding signal (z-score),Gal(a1-3)Gal(b1-4)Glc,-0.294
same,glycan array binding signal (z-score),[11],-0.855
same,glycan array binding signal (z-score),Gal(a1-4)GlcNAc,0.748
same,glycan array binding signal (z-score),[12],-0.754
same,glycan array binding signal (z-score),[13],1.46
same,glycan array binding signal (z-score),[14],0.082
same,glycan array binding signal (z-score),[15],2.96
same,glycan array binding signal (z-score),[16],-0.645
same,glycan array binding signal (z-score),[17],0.239
same,glycan array binding signal (z-score),[18],4.28
same,glycan array binding signal (z-score),[19],-0.165
same,glycan array binding signal (z-score),[20],2.65
same,glycan array binding signal (z-score),[21],-0.393
same,glycan array binding signal (z-score),[22],1.15
same,glycan array binding signal (z-score),[23],-0.802
same,glycan array binding signal (z-score),[24],-0.75
